Molecules are shown by their SMILES. Inconclusive results are not listed. The source made the active and inactive calls. Rule for the calls: active = hit-call score of the fitted dose curve at least 0.9, where 1 is the maximum; inconclusive = response in the unintended direction; inactive = score below 0.9.

The nature of this assay: CCTE_Harrill_HTTr_CellCount_MCF7: CCTE's Cell Proliferation Assessment for the High-Throughput Transcriptomics (HTTr) Platform, Harrill Lab (AID 2284012).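 Note: cells exposed to compound for six hours; intended direction is loss of nuclei count meaning fewer cells.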 The text has this: This is a cell-based assay that evaluates cell viability and cell growth using high content imaging to count the number of Hoechst-labeled nuclei that are present in an assay well in 384-well format.This is a cell-based assay that evaluates cell viability and cell growth in MCF-7 cells. This was part of a full screening experiment. High content imaging is used to count the number of Hoechst-labeled nuclei that are present in an assay well in 384-well format.The assay component endpoint CCTE_Harrill_HTTr_CellCount_MCF7 was analyzed with bidirectional fitting relation to DMSO as the negative control and baseline of activity. Using a type of viability reporter, loss-of-signal activity can be used to understand changes in cell count. To generalize the intended target to other relatable targets, this assay endpoint is annotated to cell cycle, where the subfamily is cell count.
Chemicals were tested in MCF7 cells in an eight point dilution series with a six hour exposure duration.
As to `Cc1ccc(S(N)(=O)=O)cc1`, the molecule was classed as inactive. Turning to `C1=CC2C3C=CC(C3)C2C1` (stereo not given), the call was inactive.

With `CC(C)c1ccccc1O`, the call was inactive. Still for that read-out and setting: as for `CC(C)(C)c1ccc(C(=O)O)cc1`, the entry is “inactive”.

As for `CC(=O)Nc1ccc(C(=O)CCl)cc1`, the result was inactive. `CC(C)C[C@H](NC(=O)OCC1c2ccccc2-c2ccccc21)C(=O)O`: the outcome was inactive. The same measure, in the same setting: as for `C[C@@H]1CCN(C(=O)[C@H](CCCN=C(N)N)NS(=O)(=O)c2cccc3c2NC[C@H](C)C3)[C@@H](C(=O)O)C1`, the entry is “inactive”; as for `CCC1(c2ccccc2)C(=O)NCNC1=O`, “inactive”; as for `CC(=O)CC(=O)Nc1ccccc1`, “inactive”.

Regarding `CCCC1O[C@@H]2C[C@H]3[C@@H]4CCC5=CC(=O)C=C[C@]5(C)[C@H]4[C@@H](O)C[C@]3(C)[C@]2(C(=O)CO)O1` (stereo not given in full), the result was inactive. One may read the AC50 as the concentration at which the activity in the assay is half-maximal. Consider `[O-]n1ccccc1=S.[O-]n1ccccc1=S.[Zn+2]`, for which the half-maximal activity concentration (AC50) is 50 µM (active). In the case of `CC(C)(C)CC(C)(C)c1ccc(OCCOCC[N+](C)(C)Cc2ccccc2)cc1`, the molecule was called inactive. As for `CCCCC1(COC(=O)CCC(=O)O)C(=O)N(c2ccccc2)N(c2ccccc2)C1=O`, the call was inactive. Same read-out and setting: to `CC(C)(CO)[C@@H](O)C(=O)NCCC(=O)O` belongs “inactive”; to `COC(=O)Nc1ccc(Cl)c(Cl)c1`, “inactive”. The same measure, in the same setting: to `O=C(O)CCCCCCCCCCCC(=O)O` belongs “inactive”; to `CCCC(=O)OCCc1ccccc1`, “inactive”; to `CC(CN=Cc1ccccc1O)N=Cc1ccccc1O` (stereo not given), “inactive”. Same read-out and setting: as for `C[C@H]1C[C@@H](O)CC(C)(C)C1`, the entry is “inactive”. With `COc1cc([C@@H]2c3cc4c(cc3[C@@H](O[C@@H]3O[C@@H]5CO[C@@H](C)O[C@H]5[C@H](O)[C@H]3O)[C@H]3COC(=O)[C@H]23)OCO4)cc(OC)c1O`, the molecule was called inactive. The same measure, in the same setting: as for `O=[N+]([O-])c1cccc(Cl)c1`, the entry is “inactive”; as for `O=C(O)c1cccnc1C(=O)O`, “inactive”. On the same count and under the same terms, to `CS(=O)(=O)OCCCCOS(C)(=O)=O` belongs “inactive”; to `CN(C)CCOc1ccc(/C(=C(/CCCl)c2ccccc2)c2ccccc2)cc1`, “inactive”; to `c1ccc2[nH]cnc2c1`, “inactive”. As for `CCCCCc1ccco1`, the call was inactive. Still for that read-out and setting: to `OCC#CCO` belongs “inactive”; to `Nc1ccn([C@H]2CS[C@@H](CO)O2)c(=O)n1`, “inactive”. As for `CCCCCCOC(=O)CCC`, the result was inactive. Still for that read-out and setting: as for `Cc1[nH]c(=O)c(C#N)cc1-c1ccncc1`, the entry is “inactive”; as for `CCC(C)=O`, “inactive”. On to `COc1ccc(CCN2CCC(Nc3nc4ccccc4n3Cc3ccc(F)cc3)CC2)cc1`, for which the AC50 was 79.2 µM (active).

As to `N[C@@H](Cc1cc(I)c(Oc2cc(I)c(O)c(I)c2)c(I)c1)C(=O)O`, the molecule was called inactive. Still for that read-out and setting: as for `O=CCc1ccccc1`, the entry is “inactive”.

Take `CN1C(=O)c2ccccc2C1=O`: the call was inactive. The same measure, in the same setting: to `C=CCOC(=O)CCCCCC` belongs “inactive”. Still for that read-out and setting: as for `CCc1ccc(O)cc1`, the entry is “inactive”; as for `Cc1ccc(-c2ccccc2)cc1`, “inactive”; as for `CC1CCC(C(C)C)C(O)C1` (stereo not given), “inactive”.

`Cc1ccc(N)c(S(=O)(=O)O)c1`: the molecule was called inactive.

For the origin of these results see PubChem BioAssay (EPA / NIEHS).
